These results are taken from PubChem BioAssay AID504832 (National Center for Advancing Translational Sciences (NCATS), 2011).

The whole screen tested about 310,000 compounds, of which about 18,000 (5.8%) were called active. Entries that show only a call come without a potency. About 22% were inconclusive and are not listed. For the sample, actives were picked, then their nearest neighbours and some compounds at random. Unmarked numbers belong to inactive results. Calls come from the whole dose curve; as a rule, active = well fitted inhibition curve with a large enough effect; inconclusive = small, poorly fitted or top-dose-only effect, or another doubt; inactive = no such curve, though single readings can be large or run the other way.
Potency is the fitted concentration of half-maximal effect.

A short description of this experiment: Primary qHTS for delayed death inhibitors of the malarial parasite plastid, 48 hour incubation. The settings on record: P. falciparum luciferase growth in erythrocytes; series mostly up to 28.7 µM. From the text: The goal of this screen is to discover new antimalarial compounds that act by inhibiting the development of the apicoplast in the malarial parasite Plasmodium falciparum. The biochemical processes that make this organelle essential for erythrocytic stage parasites are not well understood. However, antibiotics such as azithromycin and tetracycline, which target the apicoplast translational machinery, have a potent antimalarial effect.
We have developed a cell-based assay that measures parasite growth based on the expression of an integrated copy of a firefly luciferase reporter. To detect small molecules that cause this "delayed death" phenotype, erythrocytes infected with the luciferase-expressing parasites were incubated with compounds for either one or two generations, corresponding to 48 and 96 hours, respectively. Compounds that inhibit parasite growth in the second generation, but not the first, should be enriched in antimalarials that target the apicoplast. Growth inhibition is detected by a decrease in luciferase activity.
Assay Provider: David Fidock and Eric Ekland, Columbia University
Keywords: NIH Roadmap, MLPCN, MLI, MLSMR, qHTS, NCGC, qHTS, malaria, luciferase, viability
Four microliters of culture medium (RPMI 1640 with 0.5% w/v Albumax (GIBCO), 24 mM sodium bicarbonate and 10 ug/mL gentamycin) were dispensed by a Multi-drop Combi into white solid 1536-well plates (Grenier) and 23 nL compound was added by a pin tool. Four microliters of infected erythrocytes (2% hematocrit, 0.1% parasitemia final concentration) in culture medium were dispensed and the plates incubated for 48 hours at 37 C in 5% CO2. Two microliters of luciferase detection reagent was added and luminescence was detected by a ViewLux (PerkinElmer) reader.
(Quantitative high-throughput screening tests each substance at several concentrations.)
With `CCC(=O)Nc1cccc(NC(=O)c2cccnc2)c1`, the Potency result was “inactive”.
The entry for `CCOC(=O)c1ccc(NC(=O)c2cccnc2)cc1` is “inactive”; for `Cc1cc2nc(-c3ccc(NC(=O)c4cccnc4)cc3)oc2cc1C` it is “inactive”; for `CCOC(=O)c1ccc(NC(=O)CSc2ncccn2)cc1` it is “inactive”.
Regarding `CC(=O)Nc1ccc(-c2nc3ccccc3o2)cc1`, the Potency result is “inactive”.
To `CCOC(=O)c1cc(NC(=O)c2cccnc2)cc(C(=O)OCC)c1` belongs 2.94 µM (active); to `COc1ccc(C(=O)Nc2cccnc2)cc1C(=O)Nc1cccnc1`, “inactive”.
To `Cc1cccc(NC(=O)c2cccc(C(=O)Nc3cccc(C)c3C)n2)c1C` belongs “inactive”; to `CN(C)c1nc(Nc2ccc(Cl)c(Cl)c2)nc(N(C)C)n1`, “inactive”.
The entry for `Cc1cc(C)c(CN2CCN(C(=O)Cn3ccc(NC(=O)OCc4ccccc4)nc3=O)CC2)c(C)c1` is “inactive”; for `COc1ccc(/C(C)=N/NC(=O)c2ccc3nc[nH]c3c2)cc1` it is “inactive”.
Regarding `CC(OC(=O)CCCOc1ccccc1)C(=O)Nc1ccc(Cl)cn1` (stereo unspecified), the Potency entry was “inactive”.
To `CCCCOCCCNC(=O)c1ccccc1OCC` belongs 10.4 µM (active).
To `CCCOc1ccccc1C(=O)NCCCC(=O)O` belongs “inactive”.
To `CCOc1ccccc1C(=O)NCCCn1ccnc1` belongs “inactive”; to `CCc1nc2ccc(C(=O)N3CCN(c4cccc(Cl)c4)CC3)cc2nc1CC`, “inactive”.
For `COc1ccc(C2(C)NC(=O)N(CC(=O)c3ccc4c(c3)OCO4)C2=O)cc1` (stereo unspecified), the Potency result was “inactive”.
Regarding `COc1ccc(C2(O)C(=O)Nc3ccccc32)cc1` (stereo unspecified), the Potency result was “inactive”.
To `COc1ccc(C2(C)ON(c3ccccc3C(F)(F)F)C2=O)cc1` (stereo unspecified) belongs 6.57 µM (active).
For `CCC1Oc2ccccc2N(CC(=O)NCCCN2CCN(CC)CC2)C1=O` (stereo unspecified), the Potency result was “inactive”.
Turning to `O=C(Cc1ccccc1F)NC1CCSc2ccccc21` (stereo unspecified), the Potency result was “inactive”.
With `O=C(OCC1OC(Oc2ccc(O)cc2)C(O)C(O)C1O)c1ccccc1` (stereo unspecified), the Potency result was “inactive”.
As to `Cc1ccccc1OCc1nnc(SCC(=O)N2c3ccccc3Sc3ccc(Cl)cc32)o1`, the Potency is 10.4 µM (active).
As to `CC1(C)CC(=O)C(C2=NC(C)(C)Cc3ccccc32)=C(O)C1`, the Potency result was “inactive”.
Regarding `CCCc1cc(=O)oc2c(C)c(OCC(=O)Nc3ccccn3)ccc12`, the Potency entry was “inactive”.
To `Cc1cc(NC(=O)CCC(=O)N(CC(=O)NC2CCCC2)c2ccc(F)cc2)no1` belongs “inactive”; to `O=C1CC2(CCN(C(=O)COc3ccc(F)cc3)CC2)Oc2ccccc21`, “inactive”.
Consider `CCc1ccc(C(=O)NN=C2CCCCCC2)s1`, for which the Potency entry was “inactive”.
For `O=c1c(-c2cccc(Cl)c2)c[nH]n1-c1ccccc1`, the Potency is 3.7 µM (active).
As for `CCCCc1nc(NCc2ccccc2)c(C#N)c2c1CCCC2`, the Potency is 6.57 µM (active).
As for `CNC(=O)N1c2ccccc2C=Cc2ccccc21`, the Potency entry is “inactive”.
To `CCOC(=O)Cc1csc(NC(=O)C(C)(C)C)n1` belongs “inactive”; to `Cn1ccc(=Nc2ccc(NC(=O)c3ccc(N=c4ccn(C)c5ccc([N+](=O)[O-])cc45)cc3)cc2)cc1`, 0.233 µM (active); to `C[C@H](NC(=O)c1ccccc1Cl)C(=O)OCC(=O)N1CCN(c2ccccc2)CC1`, “inactive”.
On to `COc1ccc(OC)c(NC(=O)c2ccc3c(c2)CCN3S(C)(=O)=O)c1`, for which the Potency result is “inactive”.
To `COc1ccc(NC(=O)CCC(=O)Nc2cc(OC)c(NC(=O)c3ccco3)cc2OC)c(OC)c1` belongs “inactive”.
The entry for `COc1ccc(CCNC(=O)Cc2ccc(C)cc2)cc1OC` is “inactive”; for `Oc1ccc(Br)cc1/C=N/Nc1ccccn1` it is 1.47 µM (active).
As to `CCc1ccc(C(=O)OCC(=O)Nc2cccc(S(=O)(=O)NC3=NCCCCC3)c2)cc1`, the Potency was 10.4 µM (active).
In the case of `Cc1ccc2nc(SCC(=O)Nc3cccc4ccccc34)nc(=O)n2c1`, the Potency entry is “inactive”.
With `CCOc1ccccc1NC(=O)CCc1nnc2ccc(NCc3ccco3)nn12`, the Potency entry is “inactive”.
As for `O=[N+]([O-])c1ccc(C=Nc2ccc(Cl)cc2Cl)s1`, the Potency is 10.4 µM (active).
To `COc1ccc(-c2nn(-c3ccccc3)cc2C(=O)Nc2nc(CC(C)=O)ns2)cc1` belongs “inactive”; to `Cc1ccc(N(C(=O)c2sc(C)nc2C)C(C(=O)NC(C)(C)C)c2ccncc2)cc1` (stereo unspecified), “inactive”; to `O=C(Cc1c(Cl)cccc1Cl)NC1CC1`, “inactive”.
To `CCOCc1c(C(=O)N2CCN(Cc3ccc(Br)s3)CC2)oc2ccccc12` belongs 13.1 µM (active); to `O=C(NCc1ccco1)/C(=C/c1ccco1)NC(=O)c1ccccc1`, “inactive”.
On to `Cc1ccc(S(=O)(=O)CC(=O)NC(C)c2ccccc2)cc1` (stereo unspecified), for which the Potency result is “inactive”.
As for `CN(C)S(=O)(=O)c1cccc(C(=O)OCC(=O)N2CCCC2=O)c1`, the Potency entry is “inactive”.
Take `CCC/C(=N\O)c1c[nH]c2ccccc12`: the Potency result was “inactive”.
`COc1ccc(/C=C2/C(=O)N(c3ccccc3)N=C2C)c(OC)c1`: the Potency entry is “inactive”.
To `CC(=O)OC(COc1ccc(F)cc1)Cn1cnc2ccccc21` (stereo unspecified) belongs “inactive”.
Regarding `CC(C)N(C(=O)c1ccc(-c2ccccc2F)cc1)C(C)C`, the Potency is 10.4 µM (active).
`CC1Sc2ccc(S(=O)(=O)CCC(=O)NCc3ccccc3Cl)cc2NC1=O` (stereo unspecified): the Potency result was “inactive”.
To `O=C(N/N=C/c1ccc(OC(=O)c2ccccc2Cl)cc1)c1ccc(O)cc1` belongs “inactive”; to `O=C1CCCC2=C1C(c1ccccc1)n1c(s/c(=C/c3cccc(F)c3)c1=O)=N2` (stereo unspecified), “inactive”.
